Laboratory results: PubChem BioAssay (NCATS)
Records with an inconclusive call do not appear. The source made the active and inactive calls. The call rests on the fitted dose curve; in most records, active means well fitted inhibition curve with a large enough effect; inconclusive means small, poorly fitted or top-dose-only effect; inactive means flat fitted curve, though single readings scatter.

Assays:
HEK293 = experiment: Cytotoxic Profiling of Annotated Libraries Using Quantitative High-Throughput Screening (AID 1296008); conditions: Five cell lines viability, CellTiter-Glo ATP luminescence, 48-72 h; max response: hits give low values; on max response: on the % scale 0 is the no-effect control and ±100 the full control effect
Outline: (§1)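 Compounds were pin-transferred onto cells and incubated 48 or 72 hr at 37 degree Celsius, 95% humidity. CellTiter-Glo was added, plates sat 10 min at room temperature, then ATP-coupled luminescence was imaged as the viability read-out.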

HaCat [1] = experiment: as above; conditions: Five cell lines viability, CellTiter-Glo ATP luminescence, 48-72 h; max response: hits give low values
Outline: as §1

KB-3-1 = experiment: as above; conditions: Five cell lines viability, CellTiter-Glo ATP luminescence, 48-72 h; max response: hits give low values
Outline: as §1

NIH3T3 = experiment: as above; conditions: Five cell lines viability, CellTiter-Glo ATP luminescence, 48-72 h; max response: hits give low values
Outline: as §1

HACAT [2] = experiment: qHTS assay to identify novel small-molecules to repurpose for Merkel cell carcinoma treatment (AID 1296009); conditions: MCC and control cell lines, CellTiter-Glo viability, 72 h; at 44.8 µM (top of the series) unless noted
Outline: (§2)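 qHTS format: cells treated with library compounds in DMSO across 8 (NPC) or 11 (MIPE) concentrations. Readout after 72 hr at 37 degree celsius was CellTiter-Glo luminescence.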

HEK293T = experiment: as above; conditions: MCC and control cell lines, CellTiter-Glo viability, 72 h; series mostly up to 44.8 µM
Outline: as §2
Further: nearly all actives have a fitted effect of over 60% in size.

Clc1ccc2c(c1)C1=NCCN1c1c(-c3noc(C4CC4)n3)ncn1-2
inactive: outcome (HEK293) | outcome (HaCat [1]) | outcome (KB-3-1) | outcome (NIH3T3) | outcome (HACAT [2]) | Potency (HEK293T)

COc1ccc(C2=CC(=O)OC2Cc2ccc(O)cc2)c(O)c1 (centres undefined)
inactive: outcome (HEK293) | outcome (HaCat [1]) | max response (KB-3-1) 6.42% | max response (NIH3T3) 1.17% | outcome (HACAT [2]) | Potency (HEK293T)

O=C(O)c1ccc(CCCc2ccc(OCCc3ccc(F)cc3)cc2)o1
inactive: outcome (HEK293) | outcome (HaCat [1]) | outcome (KB-3-1) | outcome (NIH3T3) | outcome (HACAT [2]) | Potency (HEK293T)

O=C(COc1ccc(Cl)cc1)NC1CCC(NC(=O)COc2ccc(Cl)cc2)CC1 (centres undefined)
inactive: outcome (HEK293) | outcome (HaCat [1]) | max response (KB-3-1) -4.12% | max response (NIH3T3) -4.22% | outcome (HACAT [2]) | Potency (HEK293T)

O=C(c1ccc(F)cc1)C1CCN(CCn2c(=O)nc3n(c2=O)CCCC3)CC1
inactive: outcome (HEK293) | outcome (HaCat [1]) inactive; activator | max response (KB-3-1) -0.742% | max response (NIH3T3) -0.166% | outcome (HACAT [2]) inactive; activator | Potency (HEK293T)

O=C1CC(c2ccc([N+](=O)[O-])cc2)=NN1c1ccccc1
inactive: outcome (HEK293) | outcome (HaCat [1]) | max response (KB-3-1) 3.45% | max response (NIH3T3) 2.7% | outcome (HACAT [2]) | Potency (HEK293T)

CC(=O)N(O)CCCCCN1C(=O)CCC1=O
inactive: outcome (HEK293) | outcome (HaCat [1]) | max response (KB-3-1) 2.57% | outcome (NIH3T3) | outcome (HACAT [2]) | Potency (HEK293T)

COc1cc(/C=C/CO)ccc1O[C@@H]1O[C@H](CO)[C@@H](O)[C@H](O)[C@H]1O
inactive: outcome (HEK293) | outcome (HaCat [1]) | max response (KB-3-1) 9.42% | outcome (NIH3T3) | outcome (HACAT [2]) | Potency (HEK293T)

COc1cc(C[C@H]2COC(=O)[C@@H]2Cc2ccc(O)c(OC)c2)ccc1O
inactive: outcome (HEK293) | outcome (HaCat [1]) | max response (KB-3-1) -4.79% | outcome (NIH3T3) | outcome (HACAT [2]) | Potency (HEK293T)

COc1cc(O[C@@H]2O[C@H](CO)[C@@H](O)[C@H](O)[C@H]2O)c(CCC(=O)OC[C@H]2O[C@@H](Oc3cc(OC)c(C4OC(=O)C(C)(O)C4O)cc3CCC(=O)O)[C@H](O)[C@@H](O)[C@@H]2O)cc1C1OC(=O)C(C)(O)C1O (some centres undefined)
inactive: outcome (HEK293) | outcome (HaCat [1]) | max response (KB-3-1) 9.44% | max response (NIH3T3) -2.47% | outcome (HACAT [2]) inactive [at 9.27 µM] | outcome (HEK293T) inactive [at 9.27 µM]

C/C=C/C1=CC2=CC(=O)C(C)(O)C(OC(=O)c3c(C)cc(O)cc3O)C2CO1 (centres undefined)
inactive: outcome (HEK293) | outcome (HaCat [1]) | max response (KB-3-1) 2.68% | outcome (NIH3T3) | outcome (HACAT [2]) | Potency (HEK293T)

COc1cc([C@H]2OC[C@]3(OC(C)=O)[C@@H](c4ccc(O[C@@H]5O[C@H](CO)[C@@H](O)[C@H](O)[C@H]5O)c(OC)c4)OC[C@H]23)ccc1O
inactive: outcome (HEK293) | outcome (HaCat [1]) | outcome (KB-3-1) | max response (NIH3T3) 4.83% | outcome (HACAT [2]) inactive [at 17.4 µM] | Potency (HEK293T)

C/C=C(\C)C(=O)OC[C@H]1O[C@H](O[C@H]2O[C@H](CO)[C@@H](OC(=O)/C(C)=C/C)[C@H](O)[C@H]2O[C@@H]2O[C@H](CO)[C@@H](O)[C@H](O)[C@H]2O)[C@H](O[C@@H]2O[C@H](CO)[C@@H](O)[C@H](O)[C@H]2O)[C@@H](O)[C@@H]1O
inactive: outcome (HEK293) | outcome (HaCat [1]) | max response (KB-3-1) 8.89% | max response (NIH3T3) 2.61% | outcome (HACAT [2]) inactive [at 9.27 µM] | outcome (HEK293T) inactive [at 9.27 µM]

COC(=O)CC[C@@H](C)[C@H]1CC[C@H]2[C@@H]3CC(=O)[C@H]4C[C@H](OC(C)=O)CC[C@]4(C)[C@H]3CC[C@]12C
inactive: outcome (HEK293) | outcome (HaCat [1]) | outcome (KB-3-1) | max response (NIH3T3) -0.377% | outcome (HACAT [2]) | Potency (HEK293T)

COC(=O)C1C(c2ccc(O)cc2)C(C(=O)OC)C1c1ccc(O)cc1 (centres undefined)
inactive: outcome (HEK293) | outcome (HaCat [1]) | outcome (KB-3-1) | outcome (NIH3T3) | outcome (HACAT [2]) | Potency (HEK293T)

C[C@@H]1C(=O)O[C@H]2CC34[C@H]5C[C@@H](C(C)(C)C)C36[C@@H](OC(=O)[C@@H]6O)OC4(C(=O)O5)[C@]21O (some centres undefined)
inactive: outcome (HEK293) | outcome (HaCat [1]) | max response (KB-3-1) 9.69% | max response (NIH3T3) 4.14% | outcome (HACAT [2]) | Potency (HEK293T)

CC12CC34C=CC(=O)C(C)(CCC(=O)O)C3C(CC1C4)O2 (centres undefined)
inactive: outcome (HEK293) | outcome (HaCat [1]) | max response (KB-3-1) 5.48% | outcome (NIH3T3) | outcome (HACAT [2]) | Potency (HEK293T)

CC(C)(O)c1ccc2c(c1)C(O)CC1C(C)(C(=O)O)CCCC21C (centres undefined)
inactive: outcome (HEK293) | outcome (HaCat [1]) | max response (KB-3-1) 3.03% | outcome (NIH3T3) | outcome (HACAT [2]) | Potency (HEK293T)

C=C1CCC2(OC1)OC1CC3C4CC=C5CC(O)CC(O[C@@H]6OC[C@@H](O)[C@H](O)[C@H]6O)C5(C)C4CCC3(C)C1(O)C2C (some centres undefined)
inactive: outcome (HEK293) | outcome (HaCat [1]) | max response (KB-3-1) -0.359% | outcome (NIH3T3) | outcome (HACAT [2]) inactive [at 17.4 µM] | Potency (HEK293T)
